Measurements published in PubChem BioAssay (Tox21).
Several values for one entry are separate records, joined by “and”; a condition that tells them apart may be missing. Equal values may be shown once. Results filed as inconclusive are left out. Some compounds were tested as several samples or in several runs, with calls that do not always agree. Activity calls are given as the source filed them. Calls come from the whole dose curve; as a rule, active = well fitted inhibition curve with a large enough effect in the signal ratio in the repeat runs, with a control signal flat; inconclusive = weak or mixed curves, or effect the other way; inactive = flat fitted curve, though single readings scatter; the % refers to the signal ratio.

target: D(2) dopamine receptor (Homo sapiens) (UniProt P14416); assay: Dopamine D2 receptor (DRD2) small molecule antagonists, cell-based qHTS assay (AID 1963595); details: HEK293-DRD2 cAMP HTRF antagonist mode; series mostly up to 92.4 µM; activity change, negative = inhibition: at the top concentration
Sequence (P14416 whole entry, looked up): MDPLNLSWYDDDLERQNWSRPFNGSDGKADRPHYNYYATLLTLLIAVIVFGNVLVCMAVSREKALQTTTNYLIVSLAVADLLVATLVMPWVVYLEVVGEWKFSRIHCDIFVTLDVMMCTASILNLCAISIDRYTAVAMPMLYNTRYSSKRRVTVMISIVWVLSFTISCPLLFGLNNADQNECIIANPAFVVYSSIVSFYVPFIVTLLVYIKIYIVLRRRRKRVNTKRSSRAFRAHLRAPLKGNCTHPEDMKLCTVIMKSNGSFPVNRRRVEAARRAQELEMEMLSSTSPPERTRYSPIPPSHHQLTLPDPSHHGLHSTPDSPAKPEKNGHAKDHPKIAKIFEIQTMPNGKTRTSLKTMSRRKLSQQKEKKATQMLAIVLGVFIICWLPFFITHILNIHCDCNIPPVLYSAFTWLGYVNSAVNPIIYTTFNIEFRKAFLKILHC
Excerpt: National Center for Advancing Translational Sciences [NCATS]
Division of Preclinical Innovation [DPI]
U.S. Environmental Protection Agency [EPA]
National Institutes of Environmental Health Sciences [NIEHS]
National Toxicology Program [NTP]
U.S. Food and Drug Administration [FDA]
DRD2 is the D2 subtype of the dopamine receptor, which is coupled to Gi subtype of G protein-coupled receptor. This G protein-coupled receptor inhibits adenylyl cyclase activity. The DRD2-HEK293 cell line stably expressing D2 dopamine receptor can be used for screening agonists and antagonists of interactions between D2 and its ligands. The Hek293-DRD2 cAMP assay is based on HTRF technology. It measures changes of cAMP accumulation in response to Gi coupled GPCR activation or inhibition.
Tox21 Assay Protocol Summary:
DRD2-Hek293 cells were dispensed at 600 cells/3uL/well in 1536-well white plates using a Multidrop Dispenser. After the assay plates were incubated at a 37 C/5% CO2 incubator for 24 h, 1 uL of Ro20-1724 at final concentration of 0.1 mM was transferred to the assay plate by a Flying Reagent Dispenser. Following Ro20-1724 addition, 23 nL of compound dissolved in DMSO, positive controls or DMSO only was added to the assay plates via Wako pintool station. The assay plates were incubated at room temperature for 10 min. Next, 1 uL of mixture of NKH477 (final concentration at 200 nM) and quinpirole (final concentration at 12 nM) was added into the plates. After the assay plates were incubated at room temperature for an additional 30 min, 2.5 ul/well of cAMP-d2 and 2.5 ul/well of anti-cAMP-cryptate were added respectively into the assay plates using a Flying Reagent Dispenser. The plates were incubated at room temperature for 1 h. The fluorescence intensity in the plates was measured at 340 nm excitation and 665 & 620 nm emission by an Envision plate reader.
% is set by controls: 0 for no effect and ±100 for the full control effect; potency is the fitted concentration of half-maximal effect.

Row | Compound | Potency | activity change, negative = inhibition
1 | Cc1cc(-c2cc(C)c(N)c(C)c2)cc(C)c1N | inactive | –
2 | C=CCc1ccc(OC)cc1 | inactive | –
3 | CC(C)c1cccc(C(C)C)c1O | inactive | –
4 | CC(C)c1ccc(NC(=O)N(C)C)cc1 | – | 3.64% (inactive)
5 | Cc1ccccc1[N+](=O)[O-] | – | -0.159% (inactive)
6 | COc1cccc(C=O)c1 | – | 5.04% (inactive)
7 | CC(O)CCO (stereo not given) | inactive | –
8 | Nc1ccc(Cl)cc1 | inactive | –
9 | Cc1cccc(N=Nc2ccc(N(C)C)cc2)c1 | inactive | –
10 | CCCCCCCCCCCCCCCC[n+]1ccccc1 | inactive and 60.3 µM (active) | –
11 | ClCCBr | inactive | –
12 | CC(=O)[C@H]1CC[C@H]2[C@@H]3CC[C@H]4C[C@](C)(O)CC[C@]4(C)[C@H]3CC[C@]12C | – | 9.98% [at 42.5 µM] (inactive)
13 | C=CCN=C=S | inactive | –
14 | CC1=C2[C@H]3OC(=O)[C@@H](C)[C@@H]3CC[C@@]2(C)C=CC1=O | – | -7.46% [at 42.5 µM] (inactive)
15 | Nc1cc(Cl)cc(Cl)c1 | inactive | –
16 | O=NN1CCCCCCC1 | inactive | –
17 | ClC1=C(Cl)[C@]2(Cl)[C@@H]3[C@@H](Cl)[C@@H](Cl)C[C@@H]3[C@@]1(Cl)C2(Cl)Cl | – | -0.0114% (inactive)
18 | NCC(O)c1ccc(O)cc1 (stereo not given) | inactive | –
19 | C[CH2][Hg][S]c1ccccc1C(=O)O | – | -0.888% [at 42.5 µM] (inactive)
20 | N#Cc1ccc(O)cc1 | – | -2.44% (inactive)

Row | Compound | Potency | activity change, negative = inhibition
21 | CCC(=O)OC1(c2ccccc2)CCN(C)CC1 | – | -4.98% (inactive)
22 | Clc1cnc(Oc2ccc(Oc3ncc(Cl)cc3Cl)cc2)c(Cl)c1 | inactive | –
23 | CC(c1ccc(O)cc1)c1ccc(O)cc1 | – | -5.73% (inactive)
24 | O=[N+]([O-])c1ccc(CBr)cc1 | – | 7.84% (inactive)
25 | O=c1n(Cl)c(=O)n(Cl)c(=O)n1Cl | inactive | –
26 | CCN(CC)CCN1C(=O)CN=C(c2ccccc2F)c2cc(Cl)ccc21 | – | -2.33% [at 42.5 µM] (inactive)
27 | c1ccc(-c2ccccc2)cc1 | inactive | –
28 | CCC(C)Cl (stereo not given) | – | 4.32% (inactive)
29 | O=C(O)C(Cl)(Cl)Br | – | -0.528% (inactive)
30 | CC(Cl)CCl (stereo not given) | – | -1.13% (inactive)
31 | CCOP(=S)(OCC)Oc1nc(Cl)c(Cl)cc1Cl | – | -9.72% (inactive)
32 | CCCCCBr | – | 9.98% (inactive)
33 | CN(C)CCc1c[nH]c2cccc(OP(=O)(O)O)c12 | – | -2.37% (inactive)
34 | N#CSCSC#N | 27.9 µM (active) and 27 µM (active) | –
35 | O=[N+]([O-])c1cc([As](=O)(O)O)ccc1O | inactive | –
36 | ClCc1ccccc1CCl | – | 4.9% (inactive)
37 | O=S(=O)(Oc1ccc(Cl)cc1)c1ccc(Cl)cc1 | inactive | –
38 | C=CC(=O)OC(C)(C)C | – | 10.2% (inactive)
39 | Cc1ccc(N)cc1N | inactive | –
40 | CC1(C)C(C=C(Cl)Cl)C1C(=O)OC(C#N)c1ccc(F)c(Oc2ccccc2)c1 (stereo not given) | – | 2.81% (inactive)
